The record followed here is PubChem BioAssay (EPA / NIEHS).

In general, AC50 refers to the concentration giving half of the maximal activity seen.

Values joined by “and” are separate entries in the source; they are usually repeats but may differ in a detail not shown here. Identical values can stand only once. Active and inactive are the calls of the source. The calls were made as follows: active = hit-call score of the fitted dose curve at least 0.9, where 1 is the maximum; inactive = score below 0.9.

Read-out in the assay: Transforming growth factor beta 1 (TGFb1), TGFB1 (gene 7040)
The assay can be described thus: BSK_KF3CT_TGFb1: BioMAP Diversity Plus: KF3CT Assay for Transforming growth factor beta 1 (TGFb1) Biomarker Activity (AID 2283072). To be noted: primary human keratinocytes with fibroblasts; actives raise or lower the signal. The method, then: BSK_KF3CT is a cell-based, multiplexed-readout assay that uses keratinocytes and foreskin fibroblasts, a human skin primary cell co-culture, with measurements taken at 24 hours after chemical dosing in a 96-well plate.BSK_KF3CT_TGFb1 is an assay component measured in the BSK_KF3CT assay. It measures TGF-b1 antibody related to regulation of gene expression using ELISA technology.Data from the assay component BSK_KF3CT_TGFb1 was analyzed into 1 assay endpoint. This assay endpoint, BSK_KF3CT_TGFb1, was analyzed with bidirectional fitting relative to DMSO as the negative control and baseline of activity. Using a type of binding reporter, gain or loss-of-signal activity can be used to understand changes in the signaling as they relate to the gene TGFB1. Furthermore, this assay endpoint can be referred to as a primary readout, because this assay has produced multiple assay endpoints where this one serves a signaling function. To generalize the intended target to other relatable targets, this assay endpoint is annotated to the growth factor intended target family, where the subfamily is transforming growth factor beta.
The levels of cell surface (or secreted, indicated by the prefix "s") biomarker endpoints were measured by ELISA. Overt cytotoxicity to cells in confluent adherent cultures (all systems other than the BT system) was assessed by measuring total protein levels using sulforhodamine B (SRB) staining in parallel cultures at the time of biomarker measurements, indicated as SRB endpoints. For proliferation assays for adherent cell types, individual cell types are cultured at sub-confluence and relative cell numbers quantified by SRB staining at time points optimized for each system (48 h: 3C and CASM3C systems; 72 h: BT and HDF3CGF systems; 96 h: SAg system). SRB was performed by staining cells with 0.1% SRB after fixation with 10% TCA and reading wells at 560 nm.Viability and proliferation of PBMC (T cells) was quantified by Alamar Blue reduction for the SAg and BT systems. For PBMC viability (referred to as PBMC Cytotoxicity within the assay endpoint names), cells were plated (75,000/well in a 96-well plate) and then chemical samples added for 1 h before addition of activators, SEB and TSST-1 (20 ng/mL final concentration each). Cells were incubated for 90 h. Then, Alamar Blue (20 uL/well) (Invitrogen, Cat DAL1100) was added for 6 h, and the plates were read with a fluorescence microplate reader at 546/580 nm (excitation/emission). For PBMC proliferation, cells were plated and activated as above but incubated for only 16 h prior to addition of Alamar Blue. Plates were read after 6 h.
With `C1CNCCN1`, the result was inactive. With `CCCCCCCCC(CO)CCCCCC` (stereo not given), the result was inactive. On to `c1ccc2c(c1)[nH]c1ccccc12`, for which the result was inactive.

Turning to `C=CC(=O)NCOCCCC`, the result was inactive.

In the case of `O=C(Cl)c1c(Cl)c(Cl)c(C(=O)Cl)c(Cl)c1Cl`, the outcome was inactive.

`CC(c1cc(C(C)(C)C)cc(C(C)(C)C)c1O)c1cc(C(C)(C)C)cc(C(C)(C)C)c1O`: the outcome was inactive.

`Fc1ccc(Br)cc1`: the outcome was inactive. Turning to `COc1ccc(C(=O)c2ccccc2)c(O)c1`, the result was inactive. Regarding `CCC1(C)C(=O)N(Cl)C(=O)N1Cl` (stereo not given), the result was inactive. For the compound `CC(C)[N+](C)(CCOC(=O)C1c2ccccc2Oc2ccccc21)C(C)C`, the result was inactive.

On to `C=C(C)C(=O)OCCCCCCCCCCCC`, for which the outcome was inactive.

On to `Nc1ccc(C(=O)O)cc1`, for which the result was inactive. `C=CC(=O)OCCCCCCOC(=O)C=C`: the concentration at half-maximal activity (AC50) is 3.97 µM (active). `CCc1cccc(C)c1N(C(=O)CS(=O)(=O)O)C(C)COC` (stereo not given): the result was inactive.

For the compound `CCNc1nc(NC(C)(C)C)nc(OC)n1`, the result was inactive.

Turning to `Cc1c(O)cccc1O`, the result was inactive. `Nc1cccc(N)n1`: the result was inactive.

In the case of `CCCCCCOC(=O)CCCCC(=O)OCCCCCC`, the result was inactive. Take `Clc1cc(Cl)c(Cl)c(Cl)c1Cl`: the result was inactive. For `CCOC(=O)C1=NOC(c2ccccc2)(c2ccccc2)C1`, the concentration at half-maximal activity (AC50) is 0.113 µM (active). With `CCCCCC1=CCCC1=O`, the outcome was inactive. Regarding `CCN1CN(CC)CN(CC)C1`, the outcome was inactive. `CCOC(=O)/C=C\C(=O)OCC`: the outcome was inactive. On to `C=CC(=O)OCCCCCCCC(C)C`, for which the result was inactive. For `Oc1c(Cl)cc(Cl)c(Cl)c1Cl`, the concentration at half-maximal activity (AC50) was 20 µM (active). With `CC1(C)CC(O)CC(C)(C)N1[O]`, the result was inactive. As for `C=CC(=O)OCC(C)OCC(C)OCC(C)OC(=O)C=C` (stereo not given), the result was inactive.

Take `COc1ccc(C(=O)/C(Br)=C\C(=O)O)cc1`: the AC50 is 20 µM (active) and 6.52 µM (active). As to `CC(C)c1cccc(C(C)C)c1N`, the result was inactive. For the compound `Cc1ccc([N+](=O)[O-])cc1N`, the outcome was inactive. Same read-out and setting: then `CCCCC1C(=O)N(c2ccccc2)N(c2ccccc2)C1=O`, with “inactive”. As for `c1ccc2sc(SSN3CCOCC3)nc2c1`, the result was inactive. For `CCOC(=O)C1=NN(c2ccc(Cl)cc2Cl)C(C)(C(=O)OCC)C1` (stereo not given), the result was inactive. Regarding `CC/C=C\CCOC(=O)c1ccccc1O`, the AC50 is 14.5 µM (active). For the compound `CC/C=C\C/C=C\C/C=C\CCCCCCCC(=O)OC`, the half-maximal activity concentration (AC50) is 6.41 µM (active).

For the compound `CC(Cl)COP(=O)(OCC(C)Cl)OCC(C)Cl` (stereo not given), the outcome was inactive. Consider `CC=C(C)C(C)=O`, for which the result was inactive. On the same count and under the same terms, next, `O=C1CCCCCCCCCCCN1`: “inactive”. As for `CCCCCCC=O`, the outcome was inactive.

As for `O=C1CCCCCCCCCCC1`, the outcome was inactive.
